Mtb FBA inh = inhibits M. tuberculosis FBA enzyme; P9WQA3; purified M. tuberculosis FBA, fluorescence read-out; inhibition, % at 1 µM; 360,000 compounds, 2.3% hits; in the data active means inhibition above about 27%;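 further: 0% = vehicle and 100% = reference inhibitor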
Target sequence (P9WQA3 whole entry, looked up): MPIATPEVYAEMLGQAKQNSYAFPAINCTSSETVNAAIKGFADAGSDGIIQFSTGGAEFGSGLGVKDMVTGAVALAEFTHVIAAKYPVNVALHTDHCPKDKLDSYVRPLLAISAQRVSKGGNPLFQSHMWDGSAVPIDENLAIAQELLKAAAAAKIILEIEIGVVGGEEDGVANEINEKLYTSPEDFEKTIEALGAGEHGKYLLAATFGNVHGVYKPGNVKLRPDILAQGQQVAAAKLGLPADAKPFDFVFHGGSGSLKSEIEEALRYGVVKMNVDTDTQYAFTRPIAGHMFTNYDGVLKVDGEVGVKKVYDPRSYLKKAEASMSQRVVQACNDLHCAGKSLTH
PrPC TRFRET = cell surface PrPC inhibition, primary TR-FRET screen | P04156 | TR-FRET read-out | inhibition, % at 13.8 µM | 370,000 compounds, 0.43% hits | AID 720596; in the data active means inhibition above about 24%; further: 0% = median of the test wells and 100% = reference compound wells
GDH-TPI counter = GDH-TPI coupled enzyme inhibition counter-screen | AID 588335 | 360,000 compounds, 1.2% hits | GDH-TPI coupled enzyme counterscreen, NADH absorbance | inhibition, % at 4.8 µM; in the data active means inhibition above about 30%;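 further: 0% = DMSO wells and 100% = wells lacking the enzyme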
BH1578 lux ind = induces V. cholerae light production without autoinducers | V. cholerae BH1578 lux reporter, luminescence, 6 h | activation, % at 18.7 µM | 350,000 compounds, 0.16% hits; in the data active means activation mostly above about 9.7%, no sharp cut-off
3CLpro inhibitor = SARS-CoV 3CLpro protease inhibition; inhibition, % at 6 µM; recombinant SARS-CoV 3CLpro, quenched FRET peptide cleavage; 290,000 compounds, 0.14% hits; in the data active means inhibition above about 12%
PrPC TRFRET cf = confirmation of inhibitors of cell surface human prion protein | shares compounds with PrPC TRFRET | cell surface PrPC level, TR-FRET | inhibition, % at 13.8 µM | 1,500 compounds, 65% hits | AID 743200; in the data active means inhibition above about 25%
LD9 tox = LD9 cell cytotoxicity, PrPc inhibitor counter-screen. LD9 cells cytotoxicity, luminescence viability. inhibition, % at 13.8 µM. 1,500 compounds, 29% hits. shares compounds with PrPC TRFRET. AID 743201; in the data active means inhibition above about 9.5%
* = called active by the depositor; i = inactive; x = no result shown; ! = repeats disagree. A selection: hits, their analogues and other compounds. The true share with any hit is near 3.9%.

SMILES	Mtb FBA inh	PrPC TRFRET	GDH-TPI counter	BH1578 lux ind	3CLpro inhibitor	PrPC TRFRET cf	LD9 tox
CC1=C(C)[N+](=O)C2(O)CCCCC2(C)N1[O-] (centres undefined)	-2	36*	19	1	0	4	-4
Cc1cc(C)c2c(N)c(C(=O)NN3CC(=O)N(c4cccc(Cl)c4)CC3=O)sc2n1	15	1	3	0	3	x	x
CN(CC(=O)Nc1cccc(F)c1)C(=O)CCNC(=O)c1ccco1	-3	-8	-1	i	x	x	x
N/C(=N\OC(=O)COc1ccccc1)c1cccnc1	1	0	0	-1	x	x	x
NS(=O)(=O)c1ccc(CCNC(=O)c2cc(-c3ccccn3)nc3ccc(Br)cc23)cc1	2	29*	15	0	5	48*	21*
C=CC[C@H](CC(=O)NCCO)C(=O)N[C@@H](COC(=O)[C@@H](CC=C)CC(=O)OC(C)(C)C)Cc1c[nH]c2ccccc12	4	5	-3	0	x	x	x
Cc1cc(OCC(=O)Nc2ccc(S(=O)(=O)N3CCN(C)CC3)cc2)cc(C)c1Cl	-3	-4	7	x	-5	x	x
Cc1ccc(/C=C/C(=O)NCc2ccc(S(N)(=O)=O)cc2)o1	1	-5	-5	0	1	x	x
CN(Cc1cccnc1)C(=O)Cc1ccc(NS(=O)(=O)c2cccc(C(F)(F)F)c2)cc1	0	5	-3	0	0	x	x
CC(=O)Oc1c(C(C)C)cc(N(C(C)=O)c2ccccc2)cc1C(C)C	1	36*	-10	0	x	29*	-3
CC(O)C1C=CC=CC(=O)OC2CC3OC4C5OC5(C)C(O)CC4(COC(=O)C(O)C(C)CCO1)C2(C)C31CO1 (centres undefined)	-1	92*	9	i	x	99*	40*
CCC(=O)N1CCN(c2ccc(-n3c(=O)ccc4cnc5ccc(-c6cnc7ccccc7c6)cc5c43)cc2C(F)(F)F)CC1	x	37*	x	x	x	39*	33*
O=c1cc(CN2CCCCC2)c2c(ccc3ccccc32)o1	7	7	x	x	x	x	x
C[C@@]12C(=O)Nc3ccc(Cl)cc3C(=O)N1[C@H]1c3cc(Cl)ccc3OC[C@@H]1[C@@H]2c1ccccc1	0	26*	5	i	x	16	-8
O=S(=O)(C/C(=C/CO)S(=O)(=O)c1ccccc1)c1ccccc1	3	86*	-2	0	2	92*	3
COc1ccc2ccccc2c1/C=N/NC(=O)c1cccc([N+](=O)[O-])c1	2	26*	5	0	-5	-1	-9
O=C(O)CSc1ncnc2scc(-c3ccc(Br)cc3)c12	1	27*	-10	-1	-2	24	-3
COc1ccc(S(=O)(=O)N2CCCCC2c2cc(C(=O)Nc3ccc4c(c3)OCO4)no2)cc1 (centres undefined)	0	28*	10	-1	x	18	-3
CC(C)c1cccc(C(C)C)c1NC(=O)OC1CCCCC1	-4	-3	x	x	x	x	x
O=C(O)C(Cc1ccc(Cl)cc1)NS(=O)(=O)c1ccc(Cl)cc1 (centres undefined)	6	8	-9	-2	11	x	x
CCOc1ccc(/C(O)=C2\C(=O)C(=O)N(c3ccccn3)C2c2ccccc2F)c(C)c1 (centres undefined)	-3	34*	10	-1	x	67*	-5
CCCN(CC(=O)Nc1cc(Cl)ccc1Cl)C(=O)CN1C(=O)C2CCCCC2C1=O (centres undefined)	2	9	-8	-2	-1	x	x
Cc1sc2ncnc(SCC(=O)N3CCCC3=O)c2c1C	7	27*	0	0	-2	40*	-3
COC(=O)c1sccc1NC(=O)C1CC=CCC1C(=O)O (centres undefined)	1	97*	3	i	8	92*	-1
O=C(Nc1ccccc1)Nc1cccc2ccccc12	7	-8	13	0	1	x	x
SMILES	Mtb FBA inh	PrPC TRFRET	GDH-TPI counter	BH1578 lux ind	3CLpro inhibitor	PrPC TRFRET cf	LD9 tox
CC(OC(=O)c1cc(=O)[nH]c2ccccc12)C(=O)Nc1ccccc1F (centres undefined)	5	-11	2	-4	x	x	x
COc1cccc(CNC(=O)[C@H]2CCCN2C(=O)[C@H]2CCCN2C(=O)c2c(F)cccc2F)c1	x	0	x	x	x	x	x
OC[C@@H]1CN(Cc2ccc(Cl)cc2)C[C@H](n2cnc3c(Nc4ccccc4)ncnc32)O1	3	41*	12	i	x	20	-2
CC(C)(C)OC(=O)N1CCC(N[C@@H](Cc2ccccc2)C(=O)NCCc2c[nH]c3ccccc23)(C(=O)NC2CCCCC2)CC1	x	27*	x	x	x	12	-4
O=c1c(O)c(-c2ccccc2)oc2cc(O)ccc12	11	-11	28	0	x	x	x
CCc1ccccc1NC(=O)c1cc(S(=O)(=O)N2CCc3ccccc32)cn1C	-3	9	5	i	-4	x	x
COC(=O)CSc1nnc(-c2ccc(NS(=O)(=O)c3ccc(C(C)(C)C)cc3)cc2)o1	x	6	x	x	x	x	x
Cc1ccc(-n2cnnn2)cc1Cl	-3	2	-2	i	0	x	x
CCc1nc(SCC(=O)N2c3ccccc3Sc3ccccc32)c2ccccc2n1	0	46*	-1	0	-5	89*	-8
CC(=O)NC(CCc1ccc(Cl)c(Cl)c1)c1cccc(O)c(=O)c1 (centres undefined)	0	20	12	-1	x	x	x
CCOc1ccc(CC(=O)NCc2ccc3c(c2)cc(C)n3C)cc1	0	55*	5	-1	10	-2	-9
CCOC(=O)C(CC)Sc1cc(C)nc2ccc(OC)cc12 (centres undefined)	4	32*	-1	i	0	60*	-9
Cc1ccc(C(=O)Nc2ccc3cn[nH]c3c2)cc1S(=O)(=O)N1CCCCC1	0	26*	6	i	1	18	0
CC(CNC(=O)c1cc(COc2ccc3ncccc3c2)on1)c1ccccc1 (centres undefined)	1	25*	2	x	2	22	17*
c1ccc(Oc2c3ccccc3nc3ccccc23)cc1	x	x	x	x	3	x	x
N#CC(C#N)=C(Nc1ccc(F)cc1)SCc1cccc(Br)c1	-5	32*	19	-3	-1	38*	32*
Cc1c(NC(=S)N/N=C/c2cccc(O)c2)c(=O)n(-c2ccccc2)n1C	-3	1	23	2	0	x	x
CNc1ccccc1C(=O)OC(C)C(=O)Nc1ccc(Cl)cn1 (centres undefined)	112*	25*	22	i	1	38*	0
CC(=O)N1CC(=O)N=C1SCC(=O)Nc1nc(-c2ccccc2)c(-c2ccccc2)s1	-1	-8	10	i	0	x	x
CCOC(=O)CSc1nc(C(C)(C)C)nc2ccccc12	-4	32*	-2	0	1	58*	1
